According to PubChem BioAssay AID504725 (Broad Institute, 2011):
Measured potencies and affinities stand elsewhere. The source made the active and inactive calls. How the calls were made is not given here.

Each compound was assayed against KSHV LANA C-terminal domain (residues 932-1162) binding to LBS DNA (UniProt O40947) (assay: KSHV LANA DNA-binding disruption – biochemical, fluorescence polarization, cherry-picked samples, dose response (AID 504725)). Conditions: MBP-C-LANA / FAM-LBS DNA fluorescence polarization, percent change from plate compound-well median; series mostly up to 35 µM.

outcome, inactive:
CCOC(=O)N1CCN(C(=S)NC(=O)c2cccc(OC)c2)CC1
CCc1nnc(NC(=O)c2cccc(S(=O)(=O)N(C)c3ccccc3)c2)s1
CCn1c(-c2ccc([N+](=O)[O-])cc2)n[nH]c1=S
Fc1ccc(-c2cc(C(F)(F)F)nc(-n3cc(Cl)cn3)n2)cc1
COc1ccc(CNC(=O)C2CCC(CNC(=O)[C@@H]3Cc4ccccc4CN3)CC2)cc1 (stereo partly drawn)
CCCCn1nc(CC(=O)O)c2ccccc2c1=O
Cc1cccc(Nc2nc(N)c([N+](=O)[O-])c(NCc3ccccc3)n2)c1
Cc1ccc(C(=O)c2coc3ccc(O)c(Cl)c23)cc1
CCCCn1c(NS(=O)(=O)c2ccc(C)cc2)c(S(=O)(=O)c2ccccc2)c2nc3ccccc3nc21
COc1ccc(-c2nc(C(=O)O)cs2)cc1OC
CCN(c1ccc(C)cc1C)S(=O)(=O)c1nnc(NC(=O)c2ccco2)s1
CC1=[N+](C)N(c2ccccc2)C(=O)C1N=C/C=C/c1ccccc1 (stereo not drawn)
CSCCC(NC(=O)c1ccccc1Cl)C(=O)N1CCCC(C)C1 (stereo not drawn)
Brc1c(CSc2nncc3ccccc23)nc2ccccn12
O=C(O)c1ccccc1NS(=O)(=O)c1ccc(N/N=C/c2ccc(O)c(O)c2)c([N+](=O)[O-])c1
COc1ccccc1C(=O)NCC(=O)OCC(=O)N(CC(C)C)c1c(N)n(Cc2ccccc2)c(=O)[nH]c1=O
COc1ccc(Cl)cc1C(=O)NNC(=O)c1cc2ccccc2o1
O=C(Cn1c2ccccc2c2nc3n(c(=O)c21)CCS3)Nc1ccccc1C(F)(F)F
O=C(O)CCN1C(=O)/C(=C\c2ccc(-c3nc4ccccc4s3)o2)SC1=S
CCN(Cc1ccccc1)C(=O)c1cccc(S(=O)(=O)N2CCN(Cc3ccccc3)CC2)c1
C=CCOC(=O)C1=C[C@H](c2csc3ccccc23)C[C@H](OCc2ccc(CO)cc2)O1
O=C(CN(Cc1ccccc1F)C(=O)c1csnn1)NCc1ccc2c(c1)OCO2
O=C(N/N=C\c1ccc([N+](=O)[O-])o1)c1cncc(Br)c1
O=c1[nH][nH]cc1C=Nc1ccc(Cl)cc1Cl
CCOC(=O)C1=C(COC(=O)c2ccc([N+](=O)[O-])s2)NC(=O)NC1C (stereo not drawn)
COc1ccc(-c2cc(C(F)(F)F)n3ncc(C(=O)N4CCCCC4c4cccnc4)c3n2)cc1 (stereo not drawn)
O=C(CSc1nc2ccccc2[nH]1)Nc1cccc(S(=O)(=O)N2CCOCC2)c1
COc1cccc(NC(=O)CN(C)C(=O)c2cc3ccccc3cc2OC)c1
O=C(COc1cccc(F)c1)Nc1nc(-c2cccnc2)cs1
COCCN(C(=O)CN1CCCc2ccccc21)c1c(N)n(Cc2ccccc2)c(=O)[nH]c1=O
CC(C)=C1C2C=CC1C(C(=O)Nc1cc(C)ccc1C)C2C(=O)O (stereo not drawn)
Cc1cccc(NC(=O)CN2C(=O)NC(C)(c3ccc4ccccc4c3)C2=O)n1 (stereo not drawn)
O=C(c1ccc2c(c1)CCN2S(=O)(=O)c1ccccc1)N1CCN(c2ccc(F)cc2)CC1
Cn1c(=O)c2c(nc(SCC(=O)NCc3ccc4c(c3)OCO4)n2Cc2ccc(Cl)cc2)n(C)c1=O
N=c1ccn(Cc2ccc(Cl)cc2)cc1
COc1ccc(OC)c(NC(=O)c2nnn(Cc3ccc(Br)cc3F)c2N)c1
Cc1ccc(NC(=S)N/C(=N/S(=O)(=O)c2ccccc2)c2ccccc2)cc1
COc1ccc(N(CC(=O)NCc2ccc3c(c2)OCO3)C(=O)c2csnn2)cc1
